Reference: PubChem BioAssay (EPA / NIEHS)
Records with an inconclusive call do not appear. Calls of active or inactive are those of the source. The calls were made as follows, unless noted: active = hit-call score of the fitted dose curve at least 0.9, where 1 is the maximum; inactive = score below 0.9.

How the values were obtained:
[1] = target: Oxysterols receptor LXR-alpha (Homo sapiens) (UniProt Q13133); assay: ATG_LXRa_TRANS: Attagene TRANS-FACTORIAL HepG2 Assay for human Liver X Receptor alpha (LXRa) (AID 2282980; active = hit-call score of the fitted dose curve at least 0.9, where 1 is the maximum); conditions: HepG2 Attagene TRANS reporter, LXRa transactivation
Outline: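 Read-out: reporter transcript levels by RT-PCR plus capillary electrophoresis, fluorescence intensity. Transiently transfected HepG2, exogenous NR-GAL4 chimera, GAL4-UAS reporters; 24 h compound exposure. Activity = increase over DMSO negative control.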

[2] = target: Oxysterols receptor LXR-beta (Homo sapiens) (UniProt P55055); assay: ATG_LXRb_TRANS: Attagene TRANS-FACTORIAL HepG2 Assay for human Liver X Receptor beta (LXRb) (AID 2282981; active = hit-call score of the fitted dose curve at least 0.9, where 1 is the maximum); conditions: HepG2 Attagene TRANS GAL4-LXRb reporter, mRNA
Outline: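 Readout: fluorescent reporter mRNA fragments resolved by capillary electrophoresis after RT-PCR. System: transiently transfected human HepG2, exogenous LXRb-Gal4 chimera driving GAL4-UAS reporter, 24 h dosing. Activity fitted upward against DMSO baseline.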

[3] = target: Hepatocyte nuclear factor 4-alpha (Homo sapiens) (UniProt P41235); assay: ATG_HNF4a_TRANS: Attagene TRANS-FACTORIAL HepG2 Assay for human Hepatocyte Nuclear Factor 4 alpha (HNF4a) (AID 2282982; active = hit-call score of the fitted dose curve at least 0.9, where 1 is the maximum); conditions: HepG2 HNF4a transactivation reporter, mRNA readout
Outline: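 Transient MRTU transfection of HepG2, 24 h dosing. Readout: reporter mRNA via RT-PCR + capillary electrophoresis, fluorescence; activity fit upward relative to DMSO control.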

[4] = ATG_M_06_TRANS: Attagene TRANS-FACTORIAL HepG2 Assay for M06 Transcription Factor (Internal Marker) (AID 2282983; active = hit-call score of the fitted dose curve at least 0.9, where 1 is the maximum;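 as to AC50: potency for rise in reporter mRNA above DMSO baseline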); conditions: HepG2 Attagene TRANS M06 internal marker reporter
Outline: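 Read-out: fluorescent reporter cDNA fragments resolved by capillary electrophoresis after RT-PCR and HpaI cut. Source cells were HepG2 carrying transfected multi-reporter GAL4 constructs, dosed 24 h. Increase over DMSO control analysed.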

[5] = target: Transcriptional activator Myb (Homo sapiens) (UniProt P10242); assay: ATG_Myb_CIS: Attagene CIS-FACTORIAL HepG2 Assay for human Myeloblastosis (Myb) Proto-Oncogene Transcription Factor (AID 2282986); conditions: HepG2 Attagene CIS-FACTORIAL Myb reporter transcription; actives raise or lower the signal
Outline: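 Fluorescence signals from capillary electrophoresis of RT-PCR-amplified reporter cDNA give the read-out. Cells: HepG2 transfected with multiple cis-regulated reporter units. Exposure lasts 24 hours; DMSO defines baseline for gain or loss of signal.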

[6] = target: Nuclear respiratory factor 1 (Homo sapiens) (UniProt Q16656); assay: ATG_NRF1_CIS: Attagene CIS-FACTORIAL HepG2 Assay for human Nuclear Respiratory Factor 1 (NRF1) Orphan Gene (AID 2282987); conditions: HepG2 NRF1 cis-element reporter, Attagene multiplex; actives raise or lower the signal
Outline: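 Transcriptional reporter readout, one component of a 52-endpoint multiplexed HepG2 panel. Exposure 24 h; mRNA detected via RT-PCR and fluorescent capillary electrophoresis; fitting in both directions against DMSO.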

[7] = ATG_NFI_CIS: Attagene CIS-FACTORIAL HepG2 Assay for human Nuclear Factor I (NFI) (AID 2282989); conditions: HepG2 cis-regulatory reporter, NFI response element transcription; actives raise or lower the signal
Outline: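 Reporter transcription driven by endogenous transcription factors in HepG2 cells; 24 h treatment. Quantitation by labelled RT-PCR fragments on capillary electrophoresis, gain- or loss-of-signal relative to DMSO.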

[8] = ATG_NRF2_ARE_CIS: Attagene CIS-FACTORIAL HepG2 Assay for human Nuclear Factor Erythroid 2 Related Factor 2 (NFR2) response to Antioxidant Response Elements (ARE) (AID 2282992); conditions: HepG2 Attagene ARE/NRF2 reporter, transcription factor activity; actives raise or lower the signal;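 as to AC50: reporter mRNA level measured by RT-PCR and capillary electrophoresis fluorescence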
Outline: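 Using transiently transfected HepG2 cells exposed for 24 h, reporter mRNA levels were determined by RT-PCR with fluorescent primer extension and capillary electrophoresis, analysed for gain or loss of signal against DMSO.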

[9] = ATG_Oct_MLP_CIS: Attagene CIS-FACTORIAL HepG2 Assay for human Octamer-Binding Transcription Factor (Oct) (AID 2282993); conditions: HepG2 Attagene cis-factorial Oct reporter, mRNA; actives raise or lower the signal
Outline: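 Transfected HepG2 cells, 24 h treatment. Reporter mRNA quantified by RT-PCR–capillary electrophoresis; bidirectional fitting against DMSO.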

[10] = target: Cellular tumor antigen p53 (Homo sapiens) (UniProt P04637); assay: ATG_p53_CIS: Attagene CIS-FACTORIAL HepG2 Assay for human p53 Transcription Factor (AID 2282994); conditions: HepG2 p53 cis-element reporter, Attagene mRNA; actives raise or lower the signal
Outline: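 In HepG2 cells, reporter transcription units under cis-regulatory promoters were transiently introduced. Following 24 h treatment, RNA was processed to labelled, digested cDNA fragments read by capillary electrophoresis; fitting was bidirectional versus DMSO.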

[11] = ATG_M_32_TRANS: Attagene TRANS-FACTORIAL HepG2 Assay for M32 Transcription Factor (Internal Marker) (AID 2282984; active = hit-call score of the fitted dose curve at least 0.9, where 1 is the maximum;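 also: transcript level of a background control reporter unit measured by RT-PCR and capillary electrophoresis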); conditions: HepG2 Attagene TRANS M32 internal marker reporter
Outline: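 Read-out: fluorescent reporter cDNA fragments resolved by capillary electrophoresis after RT-PCR of total RNA. Transfected HepG2 cells were exposed to chemical for 24 h. Activity scored in the positive direction relative to DMSO.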

[12] = target: Myc proto-oncogene protein (Homo sapiens) (UniProt P01106); assay: ATG_Myc_CIS: Attagene CIS-FACTORIAL HepG2 Assay for human Myelocytomatosis (Myc) Proto-Oncogene Transcription Factor (AID 2282990); conditions: HepG2, Attagene cis-reporter transcription factor activity; actives raise or lower the signal
Outline: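 Read-out: fluorescent reporter mRNA fragments resolved by capillary electrophoresis after RT-PCR. Human HepG2 liver cells carried transfected cis-element reporter units and were dosed for 24 h. Gain or loss of signal fitted relative to DMSO baseline.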

[13] = ATG_NF_kB_CIS: Attagene CIS-FACTORIAL HepG2 Assay for human Nuclear Factor Kappa B (NF-kB) (AID 2282991); conditions: HepG2 Attagene cis-factorial NF-kB reporter mRNA; actives raise or lower the signal
Outline: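 HepG2, transient multi-reporter transfection, cis promoter elements (endogenous TFs). 24 h exposure. Total RNA → RT → PCR → 6-FAM label → HpaI → CE. Gain/loss vs DMSO.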

[14] = target: Bile acid receptor (Homo sapiens) (UniProt Q96RI1); assay: ATG_FXR_TRANS: Attagene TRANS-FACTORIAL HepG2 Assay for Farnesoid X Receptor (FXR) (AID 2282979; active = hit-call score of the fitted dose curve at least 0.9, where 1 is the maximum;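 also: hits raise reporter mRNA above DMSO so AC50 marks FXR activation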); conditions: HepG2 Attagene TRANS FXR-GAL4 reporter transcription
Outline: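 Read-out: fluorescent reporter transcripts quantified by capillary electrophoresis after RT-PCR of total RNA. Source cells were HepG2 transiently carrying chimeric NR-GAL4 plus GAL4-UAS reporter units, dosed 24 h. Activity fitted upward relative to DMSO baseline.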

[15] = target: Nuclear receptor subfamily 4 group A member 2 (Homo sapiens) (UniProt P43354); assay: ATG_NURR1_TRANS: Attagene TRANS-FACTORIAL HepG2 Assay for human Nuclear Receptor Related Protein 1 (NURR1) (AID 2282985; active = hit-call score of the fitted dose curve at least 0.9, where 1 is the maximum); conditions: HepG2 Attagene TRANS reporter, mRNA readout
Outline: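 Read-out: reporter mRNA induction by RT-PCR plus capillary electrophoresis with fluorescence detection, after 24 h dosing of transfected HepG2 cells. Exogenous NR-Gal4 chimera activity drives GAL4-UAS reporter; activity fitted upward versus DMSO.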

[16] = BSK_3C_TissueFactor: BioMAP Diversity Plus: 3C Assay for Tissue Factor Biomarker Activity (AID 2282997); conditions: BioMAP 3C HUVEC, tissue factor biomarker readout; actives raise or lower the signal
Outline: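 HUVEC, 3C system, 24 h post-dose; Tissue Factor by ELISA; bidirectional fit vs DMSO baseline.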

[17] = BSK_3C_uPAR: BioMAP Diversity Plus: 3C Assay for Urokinase-type plasminogen activator receptor (uPAR) Biomarker Activity (AID 2282998); conditions: BioMAP 3C HUVEC, uPAR biomarker ELISA; actives raise or lower the signal
Outline: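 Readout: ELISA for surface uPAR. System: human umbilical vein endothelial primary cells, 24 h after chemical exposure. Analysis: bidirectional fit, DMSO baseline.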

[18] = BSK_3C_VCAM1: BioMAP Diversity Plus: 3C Assay for Vascular cell adhesion molecule 1 (VCAM1) Biomarker Activity (AID 2282999); conditions: BioMAP 3C HUVEC, VCAM1 ELISA, cytokine-stimulated; actives raise or lower the signal
Outline: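 HUVEC primary cells, 24 h compound exposure; VCAM-1 by ELISA; gain/loss of signal fitted bidirectionally vs DMSO baseline.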

[19] = BSK_4H_Eotaxin3: BioMAP Diversity Plus: 4H Assay for Eotaxin 3 Biomarker Activity (AID 2283000); conditions: primary human endothelial cells (HUVEC); actives raise or lower the signal
Outline: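 Readout is Eotaxin-3 (CCL26) level by ELISA in primary human umbilical vein endothelial cells harvested 24 h after chemical exposure; activity fitted in both directions against DMSO control.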

Measured: AC50

Chain of Cellular tumor antigen p53 (Homo sapiens) (P04637 whole entry, looked up, the tested form may be a part): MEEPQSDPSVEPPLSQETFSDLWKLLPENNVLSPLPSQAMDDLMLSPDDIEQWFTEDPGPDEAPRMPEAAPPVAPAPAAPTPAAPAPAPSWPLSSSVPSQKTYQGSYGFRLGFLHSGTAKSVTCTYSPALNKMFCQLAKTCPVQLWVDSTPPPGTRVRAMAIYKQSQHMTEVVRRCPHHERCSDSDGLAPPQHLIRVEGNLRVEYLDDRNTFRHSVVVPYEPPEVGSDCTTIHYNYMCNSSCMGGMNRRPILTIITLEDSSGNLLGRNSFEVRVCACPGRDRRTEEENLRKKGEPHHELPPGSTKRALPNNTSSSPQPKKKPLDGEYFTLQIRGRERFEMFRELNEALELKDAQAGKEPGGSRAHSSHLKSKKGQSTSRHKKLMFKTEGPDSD
Chain of Transcriptional activator Myb (Homo sapiens) (P10242 whole entry, looked up): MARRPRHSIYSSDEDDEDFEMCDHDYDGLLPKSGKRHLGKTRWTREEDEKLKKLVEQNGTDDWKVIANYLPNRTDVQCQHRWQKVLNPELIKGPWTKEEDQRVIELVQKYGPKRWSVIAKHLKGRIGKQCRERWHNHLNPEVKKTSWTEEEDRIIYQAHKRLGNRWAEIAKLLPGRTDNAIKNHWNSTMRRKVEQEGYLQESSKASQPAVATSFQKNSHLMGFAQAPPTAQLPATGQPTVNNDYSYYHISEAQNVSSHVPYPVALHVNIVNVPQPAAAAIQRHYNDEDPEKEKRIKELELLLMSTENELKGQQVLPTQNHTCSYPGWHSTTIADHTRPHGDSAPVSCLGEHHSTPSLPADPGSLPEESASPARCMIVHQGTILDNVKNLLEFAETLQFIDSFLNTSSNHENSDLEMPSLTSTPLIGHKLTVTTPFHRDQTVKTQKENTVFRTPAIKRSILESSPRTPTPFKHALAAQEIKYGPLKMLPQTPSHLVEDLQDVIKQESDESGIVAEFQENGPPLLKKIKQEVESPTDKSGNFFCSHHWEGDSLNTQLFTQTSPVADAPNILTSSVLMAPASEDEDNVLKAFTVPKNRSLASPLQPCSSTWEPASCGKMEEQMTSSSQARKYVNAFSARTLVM
Chain of Oxysterols receptor LXR-alpha (Homo sapiens) (Q13133 whole entry, looked up, the tested form may be a part): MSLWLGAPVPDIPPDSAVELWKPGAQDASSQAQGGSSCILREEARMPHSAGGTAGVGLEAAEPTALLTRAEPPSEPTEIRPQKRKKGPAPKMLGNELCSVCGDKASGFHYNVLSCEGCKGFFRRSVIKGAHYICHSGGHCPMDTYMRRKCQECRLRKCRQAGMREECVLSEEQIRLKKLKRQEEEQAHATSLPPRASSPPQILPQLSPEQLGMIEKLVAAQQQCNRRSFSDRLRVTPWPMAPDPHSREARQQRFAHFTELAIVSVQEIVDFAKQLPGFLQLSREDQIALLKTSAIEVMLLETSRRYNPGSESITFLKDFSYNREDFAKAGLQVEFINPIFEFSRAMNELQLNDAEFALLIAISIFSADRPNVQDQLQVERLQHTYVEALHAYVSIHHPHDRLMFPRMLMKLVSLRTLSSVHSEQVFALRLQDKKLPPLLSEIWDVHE
Chain of Bile acid receptor (Homo sapiens) (Q96RI1 whole entry, looked up, the tested form may be a part): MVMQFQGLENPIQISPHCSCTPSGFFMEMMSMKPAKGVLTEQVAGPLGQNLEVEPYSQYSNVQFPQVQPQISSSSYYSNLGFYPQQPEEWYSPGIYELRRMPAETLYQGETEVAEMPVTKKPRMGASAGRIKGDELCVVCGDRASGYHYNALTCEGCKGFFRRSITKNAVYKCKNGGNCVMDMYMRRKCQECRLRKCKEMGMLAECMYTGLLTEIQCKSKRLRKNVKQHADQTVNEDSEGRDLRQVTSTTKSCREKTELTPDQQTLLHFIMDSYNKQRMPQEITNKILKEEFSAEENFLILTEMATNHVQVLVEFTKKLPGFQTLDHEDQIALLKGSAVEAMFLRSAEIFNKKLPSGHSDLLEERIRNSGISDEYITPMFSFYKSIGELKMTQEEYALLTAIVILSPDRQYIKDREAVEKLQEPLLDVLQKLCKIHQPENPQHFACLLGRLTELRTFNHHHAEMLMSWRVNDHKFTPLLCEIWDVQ
Chain of Hepatocyte nuclear factor 4-alpha (Homo sapiens) (P41235 whole entry, looked up): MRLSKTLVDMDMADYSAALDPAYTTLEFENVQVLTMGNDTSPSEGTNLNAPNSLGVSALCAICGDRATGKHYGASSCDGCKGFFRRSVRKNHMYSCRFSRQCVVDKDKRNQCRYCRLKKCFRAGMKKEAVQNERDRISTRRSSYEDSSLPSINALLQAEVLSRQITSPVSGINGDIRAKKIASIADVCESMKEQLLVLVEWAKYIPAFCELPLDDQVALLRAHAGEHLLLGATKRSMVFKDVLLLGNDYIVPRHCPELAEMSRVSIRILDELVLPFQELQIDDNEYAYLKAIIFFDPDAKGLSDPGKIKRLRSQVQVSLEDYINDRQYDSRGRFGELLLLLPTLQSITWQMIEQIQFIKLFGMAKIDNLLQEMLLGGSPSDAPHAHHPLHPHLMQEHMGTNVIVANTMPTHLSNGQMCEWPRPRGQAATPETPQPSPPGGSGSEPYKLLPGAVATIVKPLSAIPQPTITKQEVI
Chain of Myc proto-oncogene protein (Homo sapiens) (P01106 whole entry, looked up, the tested form may be a part): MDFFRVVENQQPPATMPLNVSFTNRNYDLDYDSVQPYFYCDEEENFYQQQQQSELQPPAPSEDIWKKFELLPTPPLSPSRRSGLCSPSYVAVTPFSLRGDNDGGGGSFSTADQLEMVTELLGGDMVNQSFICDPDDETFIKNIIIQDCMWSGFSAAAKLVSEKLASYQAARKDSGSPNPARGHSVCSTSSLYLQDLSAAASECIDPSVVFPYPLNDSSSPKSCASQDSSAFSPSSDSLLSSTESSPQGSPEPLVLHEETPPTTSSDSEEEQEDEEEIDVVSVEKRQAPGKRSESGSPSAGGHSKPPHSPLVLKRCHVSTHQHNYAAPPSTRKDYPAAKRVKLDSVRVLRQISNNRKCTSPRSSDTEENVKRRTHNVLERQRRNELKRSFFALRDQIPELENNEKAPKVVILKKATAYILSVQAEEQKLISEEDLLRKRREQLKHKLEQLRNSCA
Chain of Nuclear respiratory factor 1 (Homo sapiens) (Q16656 whole entry, looked up): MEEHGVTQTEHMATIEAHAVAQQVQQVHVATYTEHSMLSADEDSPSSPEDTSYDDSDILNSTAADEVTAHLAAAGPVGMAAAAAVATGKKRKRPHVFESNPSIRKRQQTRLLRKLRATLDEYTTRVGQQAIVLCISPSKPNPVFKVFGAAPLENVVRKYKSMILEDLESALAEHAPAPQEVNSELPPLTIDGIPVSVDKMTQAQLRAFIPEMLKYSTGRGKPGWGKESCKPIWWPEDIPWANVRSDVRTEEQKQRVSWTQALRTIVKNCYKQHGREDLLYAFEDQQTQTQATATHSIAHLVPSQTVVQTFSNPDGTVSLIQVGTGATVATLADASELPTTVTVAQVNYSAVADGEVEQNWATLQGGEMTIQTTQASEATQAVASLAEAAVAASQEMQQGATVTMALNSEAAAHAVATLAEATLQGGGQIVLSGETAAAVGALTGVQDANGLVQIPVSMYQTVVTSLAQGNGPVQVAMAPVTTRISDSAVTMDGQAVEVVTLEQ
Chain of Oxysterols receptor LXR-beta (Homo sapiens) (P55055 whole entry, looked up, the tested form may be a part): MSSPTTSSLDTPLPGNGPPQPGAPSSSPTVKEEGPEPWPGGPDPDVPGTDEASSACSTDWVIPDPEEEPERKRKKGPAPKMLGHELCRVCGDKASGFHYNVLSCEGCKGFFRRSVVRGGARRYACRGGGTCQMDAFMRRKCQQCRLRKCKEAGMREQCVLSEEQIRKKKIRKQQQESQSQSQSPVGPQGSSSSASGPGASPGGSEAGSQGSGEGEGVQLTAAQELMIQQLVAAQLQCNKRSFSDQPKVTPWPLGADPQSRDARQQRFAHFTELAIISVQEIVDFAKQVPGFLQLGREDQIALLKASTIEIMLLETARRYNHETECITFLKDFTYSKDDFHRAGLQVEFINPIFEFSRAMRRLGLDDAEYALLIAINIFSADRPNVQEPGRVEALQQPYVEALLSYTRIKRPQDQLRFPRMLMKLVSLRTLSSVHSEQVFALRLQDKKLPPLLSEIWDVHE
Chain of Nuclear receptor subfamily 4 group A member 2 (Homo sapiens) (P43354 whole entry, looked up, the tested form may be a part): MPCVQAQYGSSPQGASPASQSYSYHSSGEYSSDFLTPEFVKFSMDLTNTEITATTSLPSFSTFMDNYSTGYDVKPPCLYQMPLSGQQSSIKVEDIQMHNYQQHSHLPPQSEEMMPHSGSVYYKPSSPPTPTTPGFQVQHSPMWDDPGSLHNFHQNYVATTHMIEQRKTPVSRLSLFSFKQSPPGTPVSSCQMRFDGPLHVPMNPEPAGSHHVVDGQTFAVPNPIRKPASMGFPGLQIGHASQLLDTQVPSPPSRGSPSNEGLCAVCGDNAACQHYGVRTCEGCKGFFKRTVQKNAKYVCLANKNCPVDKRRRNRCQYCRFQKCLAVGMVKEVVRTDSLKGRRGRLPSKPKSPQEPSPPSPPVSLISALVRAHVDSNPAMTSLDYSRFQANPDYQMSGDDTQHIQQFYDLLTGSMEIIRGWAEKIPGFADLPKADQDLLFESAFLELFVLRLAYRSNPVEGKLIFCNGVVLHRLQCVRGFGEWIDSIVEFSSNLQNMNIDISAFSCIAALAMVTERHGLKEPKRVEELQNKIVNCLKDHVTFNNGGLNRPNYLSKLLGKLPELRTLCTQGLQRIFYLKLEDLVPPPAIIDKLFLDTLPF

OC[C@H]1O[C@@H](Oc2ccc(O)cc2)[C@H](O)[C@@H](O)[C@@H]1O
inactive: [1] | [2] | [3] | [4] | [5] | [6] | [7] | [8] | [9] | [10]

C=C(C#N)C(=O)OCC
active: [13] 100 µM | [10] 80 µM
not listed: [3] | [14] | [15] | [16] | [17] | [18] | [19]
inactive: all other assays above

CCOC(=O)COC(=O)c1cc(Oc2ccc(C(F)(F)F)cc2Cl)ccc1[N+](=O)[O-]
not listed: [1] | [2] | [4] | [13] | [16] | [17] | [18] | [19]
inactive: all other assays above

CCOC(=O)C(C#N)=C(c1ccccc1)c1ccccc1
active: [15] 100 µM | [8] 27.6 µM
not listed: [1] | [2] | [3] | [5] | [6]
inactive: all other assays above

CCCCCCC(=O)c1ccccc1
inactive: [14] | [5] | [7] | [12] | [9]
active: [8] 121 µM

C[Si]1(C)O[Si](C)(C)O[Si](C)(C)O1
inactive: [14] | [15] | [5] | [7] | [12] | [13] | [8] | [9] | [10]

C=CCCCCCCCCCC
not listed: [4] | [12] | [13] | [14] | [16] | [17] | [18] | [19]
inactive: all other assays above

CCCCCC(C=O)=Cc1ccccc1
active: [8] 100 µM | [10] 164 µM | [16] 31.7 µM | [17] 31.5 µM | [18] 33.1 µM | [19] 31 µM
not listed: [1] | [2] | [3] | [12] | [15]
inactive: all other assays above

CCCCCCCCCCCCCCN(CCO)CCO
inactive: [1] | [2] | [3] | [15] | [5] | [6] | [12] | [13] | [10]
active: [4] 162 µM | [7] 17.2 µM | [8] 11.1 µM

COc1ccccc1[N+](=O)[O-]
inactive: [14] | [4] | [5] | [6] | [7] | [12] | [8] | [9] | [10]

C=C(C)C(=O)OCCOC1CC2CC1C1C=CCC21 (stereo not given)
active: [8] 177 µM
not listed: [2] | [13] | [14] | [16] | [17] | [18] | [19]
inactive: all other assays above

CC/C=C\CCOC(=O)CC
inactive: [14] | [15] | [6] | [7] | [12] | [8] | [9] | [10]

C#CC(C)N(C)C(=O)Nc1ccc(Cl)cc1 (stereo not given)
active: [8] 48.4 µM
not listed: [11] | [14] | [16] | [17] | [18] | [19]
inactive: all other assays above

CC(C)=CCCC(C)CC(=O)O (stereo not given)
not listed: [10] | [11] | [14] | [16] | [17] | [18] | [19]
inactive: all other assays above

CN(C)C(=S)SC(=S)N(C)C
active: [8] 22.9 µM | [17] 31.8 µM | [18] 19.9 µM | [19] 31.4 µM
not listed: [1] | [2] | [4] | [5]
inactive: all other assays above

NCc1ccco1
not listed: [1] | [2] | [4] | [15] | [16] | [17] | [18] | [19]
inactive: all other assays above

O=C(CS)OCCOC(=O)CS
inactive: [14] | [3] | [4] | [5] | [6] | [7] | [9]
active: [15] 52.4 µM | [13] 43.8 µM | [8] 148 µM | [10] 100 µM
